# This is a sample that favours compounds with a hit; in the whole collection about 2.8% have one here.
# POLK inh: qHTS for Inhibitors of Polymerase Kappa; DNA polymerase kappa (Homo sapiens), Q9UBT6; purified Pol kappa, fluorescent DNA synthesis assay, 10 min; Potency, µM (highest dose often 107 µM), for inactives: top-dose activity, negative = inhibition, hits mostly inhibitors; 0.53% of 400,000 active; AID 588579, 2011; also: potency is read from the fitted curve at half-maximal effect; % is scaled to controls: 0 for no effect and ±100 for the full control effect
#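 Kinetic fluorescence screen: compound preincubated 15 min RT with 10 nM enzyme; 50 nM substrate (final) initiates; reads at 0/10 min.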
# PI4K2A inh: qHTS for small molecular inhibitors of PI4K2A. Phosphatidylinositol 4-kinase type 2-alpha (Homo sapiens), Q9BTU6. 0.13% of 420,000 active. activity change, negative = inhibition, % at 76.9 µM. purified PI4K2A, ADP-Glo luminescence, 1 h; stronger effect = lower value; in the data active = activity change below about -50%; inconclusive = mostly about -30% to -49%;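 also: -100% = wells without enzyme as full effect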
#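 ADP-Glo luminescence measured ADP generated by PI4K2A enzyme (4 ug/mL before mixing) with 1.2 mM PI substrate (pre-mix) and 300 microM ATP (pre-mix). Tris pH7.5 buffer with MgCl2, Triton X-100; 1 h reaction at ambient temperature.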
# PI5P4K alpha inh: qHTS for Inhibitors of phosphatidylinositol 5-phosphate 4-kinase (PI5P4K). Phosphatidylinositol 5-phosphate 4-kinase type-2 alpha (Homo sapiens), P48426. PI5P4Kalpha enzyme, ADP-Glo luminescence, 60 min; stronger effect = lower value. max response, %. 1.2% of 330,000 active; active = max response of -50% or lower; inconclusive = between -30% and -50%; inactive = -30% or higher; also: value at the top dose of about 77 µM; % is scaled to controls: 0 for no effect and ±100 for the full control effect
#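 qHTS, 1536-well: enzyme/substrate mix, compound by pin tool, 5 microM ATP final; RT 60 min; ADP-Glo reagents 1 (45 min) then 2 (30 min); luminescence.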
# Pol iota inh: qHTS for Inhibitors of Polymerase Iota; AID 588590, 2011; Pol iota fluorescent replication assay, 10 min; 1% of 390,000 active; Potency, µM (series often up to 115 µM), without a hit: top-dose activity, negative = inhibition, actives largely listed as inhibitors; DNA polymerase iota (Homo sapiens), Q9UNA4; also: potency is read from the fitted curve at half-maximal effect
#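 Fluorescent replication assay read twice, at 0 min and 10 min after adding 50 nM (final) substrate. Enzyme (10 nM) and compounds were first incubated 15 min at room temperature; enzyme-free buffer wells were negative controls.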
# Pol eta inh: qHTS for Inhibitors of Polymerase Eta; DNA polymerase eta (Homo sapiens), Q9Y253; recombinant Pol eta, fluorescent DNA replication assay; Potency, µM (doses to about 114 µM), inactives show top-dose activity change, negative = inhibition, actives largely listed as inhibitors; 1.2% of 390,000 active; AID 588591, 2011; also: potency is read from the fitted curve at half-maximal effect; % is scaled to controls: 0 for no effect and ±100 for the full control effect
# Target sequence (Q9Y253 whole entry, looked up): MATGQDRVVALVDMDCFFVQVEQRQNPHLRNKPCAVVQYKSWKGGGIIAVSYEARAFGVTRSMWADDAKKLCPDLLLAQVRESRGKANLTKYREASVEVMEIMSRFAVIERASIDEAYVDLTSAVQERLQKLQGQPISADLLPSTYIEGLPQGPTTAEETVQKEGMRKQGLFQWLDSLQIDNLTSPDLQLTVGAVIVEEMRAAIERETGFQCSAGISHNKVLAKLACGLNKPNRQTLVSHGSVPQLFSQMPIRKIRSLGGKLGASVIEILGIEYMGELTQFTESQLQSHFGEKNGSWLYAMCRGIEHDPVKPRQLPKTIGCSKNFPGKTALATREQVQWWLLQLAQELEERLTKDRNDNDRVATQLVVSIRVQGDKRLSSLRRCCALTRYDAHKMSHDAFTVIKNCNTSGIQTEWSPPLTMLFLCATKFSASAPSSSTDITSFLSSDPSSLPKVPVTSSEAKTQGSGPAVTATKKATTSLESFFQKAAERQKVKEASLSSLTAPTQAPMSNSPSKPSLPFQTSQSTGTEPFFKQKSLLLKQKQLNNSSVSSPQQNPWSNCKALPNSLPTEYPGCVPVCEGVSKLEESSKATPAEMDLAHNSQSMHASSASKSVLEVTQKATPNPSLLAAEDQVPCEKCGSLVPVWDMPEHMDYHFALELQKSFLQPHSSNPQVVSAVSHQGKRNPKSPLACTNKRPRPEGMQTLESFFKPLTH
#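 Fluorescent replication assay: 50 nM final substrate added after a 15 min room-temperature compound preincubation with 10 nM enzyme. Signal taken at 0 min and again at 10 min.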
# Pol beta inh-1: qHTS Assay for Inhibitors of DNA Polymerase Beta. 1.3% of 340,000 active. Pol beta primer extension/strand displacement, fluorescence kinetic. P06746. Potency, µM (titrated, usually from 114 µM), inactives show top-dose activity change, negative = inhibition, actives largely listed as inhibitors; also: potency is read from the fitted curve at half-maximal effect; % is scaled to controls: 0 for no effect and ±100 for the full control effect
#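 Values derive from four-parameter Hill fits of normalized kinetic data: reads at 0 and 10 min following addition of 50 nM substrate to 10 nM Pol beta preincubated 15 min with compound.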
# Pol beta inh-2: Inhibitors of DNA Polymerase Beta: Hit validation | shares compounds with Pol beta inh-1 | Pol beta primer extension/strand displacement, fluorescence kinetic | Potency, µM, actives largely listed as inhibitors | 87% of 250 active | AID 540280, 2011; calls by dose curve; also: potency is read from the fitted curve at half-maximal effect
# Klenow inh: Inhibitors of DNA Polymerase Beta: Hit Validation in Klenow Fragment Assay | 250 tested, under 10 active | AID 540300, 2011 | activity change, negative = inhibition, % at 57.1 µM | shares compounds with Pol beta inh-1 | Klenow exo- polymerase counter-screen, fluorescent DNA substrate
# HIV RT counter: Inhibitors of DNA Polymerase Beta: Hit Validation in HIV-RT Assay; activity % (negative = inhibition, positive = activation), % at 57.1 µM; 250 tested, under 10 active; shares compounds with Pol beta inh-1; HIV-1 RT polymerase activity, counter-screen; AID 540301, 2011
# POLB inh gel: Inhibitors of DNA Polymerase Beta: Hit Validation in Radiolabeled Extension Assay; shares compounds with Pol beta inh-1; radiolabeled primer extension gel assay, phosphorimager; inhibition, % at 10 µM; 91% of 110 active; AID 540325, 2011;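 active = inhibition at 10 µM of 30% or more; inconclusive = no clear call, values can overlap the other calls; inactive = inhibition at 10 µM under 30%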
# Numbers without * were called inactive; ? = inconclusive; . = not tested or not shown; [ ] = dose if it differs, or a comment. Unless noted, calls follow the shape of the dose curve; as a rule, active = well fitted curve in the direction sought with a large enough effect; inconclusive = small, poorly fitted or top-dose-only effect, or another doubt; inactive = no such curve, though single readings can be large; an effect the other way counts as inactive or inconclusive.
SMILES,POLK inh,PI4K2A inh,PI5P4K alpha inh,Pol iota inh,Pol eta inh,Pol beta inh-1,Pol beta inh-2,Klenow inh,HIV RT counter,POLB inh gel
CCOC(=O)c1cc(-c2ccc([N+](=O)[O-])cc2)nc2c1c(=O)[nH]c(=O)n2Cc1ccccc1,1%,2,-10,?,45µM*,2.5µM*,14*,-16,23,.
CCOC(=O)c1cc(OC(=O)Cc2ccc(OC)c(S(=O)(=O)N3CCOCC3)c2)cc(C(=O)OCC)c1,.,0,15,.,-5%,.,.,.,.,.
O=S(=O)(c1ccc(Cl)s1)N1CCC(c2cn3ccccc3n2)CC1,.,-3,.,.,.,.,.,.,.,.
O=[N+]([O-])c1ccc(Nc2nc(Cl)nc(NCCO)n2)cc1,-4%,-1,4,7%,5%,3%,.,.,.,.
Cn1c(=O)c2[nH]c(Br)nc2n(C)c1=O,2%[19.4 µM],-1,.,.,.,.,.,.,.,.
CC(=O)Oc1ccc(C(=O)Nc2ccc(C3(C#N)CCCC3)cc2)cc1,-33%,-3,1,40µM*,?,13µM*,?,-3,59,.
O=C1CCn2c1c(O)c1ccccc1c2=O,-23%,?,9,?,8%,.,.,.,.,.
CC(C)C(NC(=O)OCc1ccccc1)C(=O)OCC(=O)NCc1ccco1 (stereo not drawn),?,-10,?,?,8.9µM*,20µM*,?,-20,8,84*
COc1cc(NC(=O)c2cccs2)c(C(=O)OCC(=O)NCc2ccco2)cc1OC,79µM*,-11,-24,?,10µM*,13µM*,32*,4,17,.
N=C1C(c2nc3ccccc3s2)=C(O)CN1NC(=O)c1c[nH]c2ccccc12,-22%,-21,-16,?,-20%,13µM*,25*,-11,46,52*
CC(C)C1N=C2c3ccccc3N=C(SCC(=O)NCc3ccccc3Cl)N2C1=O (stereo not drawn),-11%[60.1 µM],4,.,0%,-6%,0%,.,.,.,.
CC(C)n1c(=S)[nH]c2scc(-c3cccs3)c2c1=O,?,-23,-82*,20µM*,18µM*,7.9µM*,22*,4,10,98*
CC(C)CN(C(=O)COC(=O)c1cc2c(s1)CCC2)C1CCS(=O)(=O)C1 (stereo not drawn),40µM*,-26,-62*,20µM*,3.5µM*,13µM*,22*,9,7,.
COc1ccccc1NC(=O)c1ccccc1NC(=O)c1ccccc1,6%,-3,.,17%,1%,15%,.,.,.,.
C=CCn1c(SCc2nc3sc(C(=O)O)c(C)c3c(=O)[nH]2)nnc1-c1ccc(F)cc1,-17%,0,?,-11%,?,8%,.,.,.,.
O=C1Nc2ccccc2Oc2cc([N+](=O)[O-])cc(Oc3ccccc3)c21,-39%,-8,-24,?,?,?,.,.,.,.
O=C(CSc1nnnn1C1CC1)N1CCN(c2cccc(Cl)c2)CC1,-6%,4,1,-13%,-8%,.,.,.,.,.
O=C(Nc1cc(S(=O)(=O)Nc2ccc(Cl)cc2)ccc1O)c1ccc(S(=O)(=O)N2CCCCCC2)cc1,-21%,-3,-18,?,?,5.6µM*,22*,-16,11,67*
C=CCn1c(SCc2cc(=O)n3ccsc3n2)nnc1C1CCCCC1,?,-17,.,25µM*,79µM*,20µM*,?,-22,24,87*
COc1ccccc1NC(=O)C1=C(C)Nc2ncnn2C1c1ccccn1 (stereo not drawn),1%,0,.,9%,-23%,23%,.,.,.,.
CCOC(=O)c1cc(-c2ccc(OC)cc2)n(CCC(=O)NCc2ccc(OC)cc2)c1C,-5%[60.1 µM],0,.,0%,-5%,-5%,.,.,.,.
Cc1cc2[nH]c(=O)c(=O)[nH]c2cc1S(=O)(=O)N1CCN(c2cccc(C)c2C)CC1,?,-3,0,?,?,11µM*,28*,-4,12,73*
O=C1NC(=O)/C(=C\c2ccc(OCc3cnc(Cl)s3)cc2)S1,-6%,0,-18,70%,-17%,-6%,.,.,.,.
COc1ccc(CN(Cc2ccccc2)C(=O)C2CC2)cc1COc1ccc(NC(C)=O)cc1,-26%,.,.,?,.,.,.,.,.,.
COc1ccc(-c2cc(C(=O)OCC(=O)N3CCOCC3)c3ccccc3n2)cc1,-12%,2,-3,17%,-8%,.,.,.,.,.
SMILES,POLK inh,PI4K2A inh,PI5P4K alpha inh,Pol iota inh,Pol eta inh,Pol beta inh-1,Pol beta inh-2,Klenow inh,HIV RT counter,POLB inh gel
Cc1cc(C)n2nc(SCc3cc(=O)oc4cc(O)ccc34)nc2n1,.,.,.,.,.,13µM*,22*,-27,14,84*
COc1ccc(Cc2nnc(NC(=O)Cc3cccs3)s2)cc1OC,79µM*,-12,-92*,?,6.3µM*,8.9µM*,?,-25,42,.
Nc1c(C(=O)NC2CC2)sc2nc3c(c(-c4ccco4)c12)CC/C3=C/c1ccco1,0.71µM*,-74*,-96*,?,0.71µM*,0.63µM*,28*,-22,?,100*
Oc1ccc(Nc2nc3ccccc3nc2Nc2ccc(O)cc2)cc1,-16%,-12,-21,?,?,40µM*,.,.,.,.
C=CCC(CC=C)(CNC(=O)C(=O)Nc1ccc(Br)cc1)c1ccc(OC)c(OC)c1,-13%,0,.,-15%,-7%,-1%,.,.,.,.
COc1ccc2cc3cc(C(=O)Nc4ccc5c(c4)OCCO5)oc3nc2c1,-13%,-9,-4,?,11µM*,13µM*,?,8,27,.
COc1ccc(C(=O)CCC(=O)Nc2ccc(F)cc2F)cc1,-19%[60.1 µM],-1,.,-8%,-13%,-27%,.,.,.,.

# Compound activity (PubChem)
